Rows were chosen to be rich in hits. Some 1.9% of all compounds tested hit in one or more screens of this group.
S1P3 antag-1 – S1P3 (human) receptor antagonism; CHO S1P3 NFAT-BLA reporter, FRET fluorescence, antagonist mode; inhibition, % at 4.98 µM; actives 0.27% (n = 170,000); AID 485;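 active = inhibition above the plate cutoff, the mean inhibition of test wells on that plate plus 3 SD, cut at about 28% in these data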;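 note: cells challenged with S1P at its EC80 of 0.8 µM; blue over green emission ratio from cleaved BLA substrate after 4 h stimulation; 0% = S1P-stimulated wells and 100% = unstimulated DMSO-only wells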
Target sequence (Q99500 whole entry, looked up): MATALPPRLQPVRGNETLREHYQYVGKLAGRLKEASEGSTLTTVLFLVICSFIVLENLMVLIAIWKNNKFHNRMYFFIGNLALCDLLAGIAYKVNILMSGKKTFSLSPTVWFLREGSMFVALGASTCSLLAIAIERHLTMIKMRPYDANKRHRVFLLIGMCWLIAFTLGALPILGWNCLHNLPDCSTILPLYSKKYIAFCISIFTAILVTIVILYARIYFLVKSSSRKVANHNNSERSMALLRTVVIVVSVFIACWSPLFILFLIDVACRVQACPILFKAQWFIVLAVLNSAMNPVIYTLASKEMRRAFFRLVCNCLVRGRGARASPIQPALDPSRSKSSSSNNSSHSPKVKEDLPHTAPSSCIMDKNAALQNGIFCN
Pf gametocyte – inhibitors of late stage P. falciparum gametocyte viability. actives 0.065% (n = 150,000). AID 743093. inhibition, % at 10.9 µM. P. falciparum stage V gametocytes, ATP luminescence, 24 h;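 active = inhibition above the mean plus 3 SD of compounds within the control limits, set per campaign, cut at about 38% in these data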;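 note: 0% = DMSO wells and 100% = medium only without gametocytes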
EP2 modulator – EP2 receptor (human) modulation. actives 0.83% (n = 260,000). EP2-expressing cells, cAMP HTRF FRET, PGE2 co-stimulation. induction, % at 25 µM. AID 940. P43116;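 active = compounds whose cAMP rise, as percent of the full-agonist control response, exceeds 60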;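 note: rat C6 glioma line stably carrying human EP2 under a CMV promoter; the protocol text gives 20 µM as final concentration; 100% = response of wells given 1 µM PGE2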
EP2 antag – blocks the human prostaglandin E2 receptor EP2 | inhibition, % at 25 µM | P43116 | AID 1422 | C6 glioma cells expressing human EP2, cAMP TR-FRET; cells stimulated with saturating PGE2 | actives 0.52% (n = 260,000);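 active = percent inhibition above 40 after rounding to a whole number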;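 note: rat C6 glioma host cells with rolipram phosphodiesterase inhibitor present; the protocol text gives 20 µM as final concentration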
S1P4 antagonist – blocks the human S1P4 receptor. O95977. AID 1510. S1P4-expressing cells, antagonist mode, reporter read-out. inhibition, % at 4.98 µM. actives 0.26% (n = 220,000); in the data active = inhibition above about 29%;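 note: 0% = wells stimulated with agonist and 100% = vehicle wells without agonist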
S1P4 ag – human S1P4 receptor agonism | actives 0.35% (n = 220,000) | activation, % at 4.98 µM | O95977 | S1P4-expressing cell line, agonist reporter assay; in the data active = activation above about 11%;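 note: 0% = DMSO vehicle and 100% = reference agonist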
S1P3 antag-2 – human S1P3 receptor antagonism, confirmation | inhibition, % at 4.98 µM | actives 30% (n = 240) | CHO S1P3 NFAT-BLA reporter, FRET, antagonist mode | shares compounds with S1P3 antag-1 | AID 1429;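 active = inhibition above the hit threshold that was computed for the earlier primary screen, cut at about 30% in these data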;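 note: 0% = S1P-stimulated wells and 100% = unstimulated DMSO-only wells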
EP2 confirm – human EP2 receptor cAMP induction, negative in counter-screens; calls only at 20 µM (by protocol); shares compounds with EP2 modulator; C6 glioma EP2 cells, cAMP HTRF induction; plus low (about EC15) PGE2 agonist; actives 47% (n = 1,300);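 active = cAMP induction above 50% in the main assay while under 30% in all four parallel counter assays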;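 note: rat C6 glioma cells stably expressing human EP2 receptor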
S1P4 agonist cf – human S1P4 agonism, confirmation; shares compounds with S1P4 ag; S1P4 agonist cell-based reporter assay; activation, % at 4.98 µM; actives 7% (n = 740); AID 1523; in the data active = activation above about 12%;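 note: 0% = vehicle and 100% = full reference agonist response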
S1P1 agonist – counter-screen for S1P4 agonists: agonists of human S1P1; S1P1 agonist cell-based assay, activation; shares compounds with S1P4 ag; actives 4% (n = 740); activation, % at 4.98 µM; in the data active = activation above about 21%;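 note: 0% = vehicle wells and 100% = reference agonist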
S1P4 antag conf – human S1P4 antagonism, confirmation; actives 71% (n = 520); AID 1524; inhibition, % at 4.98 µM; S1P4-expressing cell line, antagonist mode, reporter read-out; shares compounds with S1P4 antagonist; in the data active = inhibition above about 30%
S1P1 antag – human S1P1 antagonism as S1P4 antagonist counter-screen | shares compounds with S1P4 antagonist | inhibition, % at 4.98 µM | actives 37% (n = 520) | cell-based S1P1 antagonist counterscreen, inhibition; in the data active = inhibition above about 40%;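 note: receptor stimulated with S1P near its EC80; 0% = agonist stimulated wells and 100% = vehicle only wells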
An asterisk follows results filed as active; i = inactive; . = no result shown; + = active, no number; ! = not active in a repeat.

SMILES	S1P3 antag-1	Pf gametocyte	EP2 modulator	EP2 antag	S1P4 antagonist	S1P4 ag	S1P3 antag-2	EP2 confirm	others
COC(=O)c1ccc(N2CCN(C(=O)c3ccccc3)CC2)c(NC(C)=O)c1	40*	-8	13	4	-24	1	-11	.
O=C(NCCC1=CCCCC1)c1cccc2c1C(=O)N(C1CCCCC1)C2	-26	8	85*	2	-7	1	.	+
CCOC(=O)c1cnn2c1[nH]c(=O)c1ccccc12	.	.	6	10	0	255*	.	.	S1P4 agonist cf=-3;S1P1 agonist=12
COc1cc(OC)cc(C(=O)N2CCC(C(=O)Nc3ccc(F)cc3)CC2)c1	.	.	-28	12	.	.	.	.
Cc1cc(Nc2cccc(Cl)c2)nc(NCc2ccccc2)n1	32*	-6	-22	6	-27	1	10	.
Cc1ccc(/C=N/Nc2cccc(C(=O)O)c2)s1	-8	-18	-28	9	9	0	.	.
CC(=O)Nc1sc2c(c1C(c1cccs1)N1CCOCC1)CCCC2 (stereo not drawn)	-2	.	51	14	-3	1	.	i
CCOc1ccc(Cc2n[nH]c(=S)n2Cc2ccccc2)cc1	-5	2	66*	3	-21	0	.	i
CCOC(=O)c1cc2sc(C)cc2n1C(C)C(=O)OCC (stereo not drawn)	76*	.	65*	7	-20	-1	.	i
CCc1cc(=O)[nH]c(NC2CCN(CC(=O)Nc3cccc(OC)c3)CC2)n1	.	.	-35	.	.	.	.	.
CCCOc1ccc(/C=N/Nc2ccc(C(=O)O)cc2)c(OCCC)c1	-5	-17	88*	15	13	12*	.	+	S1P4 agonist cf=-1;S1P1 agonist=-2
O=c1c(C=NCc2ccccc2)c(NCc2ccccc2)nc2ccccn12	-21	-14	80*	5	-17	1	.	+
COc1ccc2ccc(=O)oc2c1CC=C(C)C	-1	.	67*!	9	11	0	.	+
COc1ccc(C2(NC(=O)CCn3cnc4ccccc43)CCCCC2)cc1	.	.	-37	7	.	.	.	.
CCNC(=S)N(Cc1ccc(OC)cc1)Cc1cc2cc(C)cc(C)c2[nH]c1=O	.	.	17	4	.	.	.	.
COc1cccc(OC)c1C(=O)Nc1cc(C)nn1-c1nc2ccccc2[nH]1	7	3	29	10	-9	2	.	.
OC(CN1CCN(c2ccccc2)CC1)c1ccc2c(c1)OCCCO2 (stereo not drawn)	.	.	-6	4	.	.	.	.
O=C(NC(Nc1nc2ccc([N+](=O)[O-])cc2s1)(C(F)(F)F)C(F)(F)F)c1ccccc1Cl	70*	2	6	6	43*	-1	53*	.	S1P4 antag conf=64*;S1P1 antag=-2
CC(=O)c1ccc(-n2c(C)ccc2-c2ccccc2)cc1	.	.	90*	4	3	-1	.	+
CCn1c(-c2csc3c2CCCC3)n[nH]c1=S	-4	-6	6	4	-5	0	.	.
Cc1nc(N(C)C)c2sc(=S)n(Cc3ccccc3)c2n1	-3	-7	76*	3	-1	-1	.	+
COc1ccc(N(CC(=O)NCc2ccc3c(c2)OCO3)S(C)(=O)=O)cc1	.	.	5	8	.	.	.	.
C=CCn1c(CCc2cc(C(C)(C)C)c(O)c(C(C)(C)C)c2)n[nH]c1=S	7	-9	58	7	0	0	.	i
Cc1cc(C(=O)CSc2nc3ccccc3c(=O)n2C)c(C)n1CC1CCCO1 (stereo not drawn)	33*	.	-77	7	-29	196*	37*	.	S1P4 agonist cf=-2;S1P1 agonist=3
CCOc1cc(CCC(=O)N(C)Cc2cccc3ncccc23)on1	.	.	-5	9	.	.	.	.
SMILES	S1P3 antag-1	Pf gametocyte	EP2 modulator	EP2 antag	S1P4 antagonist	S1P4 ag	S1P3 antag-2	EP2 confirm	others
CCOC(=O)C(C)n1nc(C)n2c(cc3sc(C)cc32)c1=O (stereo not drawn)	.	.	-3	.	.	.	.	.
CCOc1cccc(NC(=O)C2CCCN(c3nc(C)cc(C)n3)C2)c1 (stereo not drawn)	.	.	-29	3	.	.	.	.
O=C(/C=C/c1cn(CC(O)CN2CCCCC2)c2ccccc12)c1cccs1 (stereo not drawn)	32*	26	-49	2	31*	1	9	.	S1P4 antag conf=53*;S1P1 antag=46*
O=C(NC1CCN(C(=O)Nc2ccc(F)cc2)CC1)C1CCCCC1	.	.	-6	10	.	.	.	.
Cc1ccc(C)n1-n1cnc2sc(-c3ccccc3)cc2c1=O	20	.	26	23	-6	1	.	.
O=[N+]([O-])c1ccc(C2=NN(c3ccccc3)C(c3ccco3)C2)cc1 (stereo not drawn)	34*	-14	8	9	12	0	46*	.
OC1(c2ccc(Br)cc2)CN(c2ccccc2)C2=[N+]1CCS2 (stereo not drawn)	-5	-5	75*	14	30*	0	.	+	S1P4 antag conf=8;S1P1 antag=2
CCCCCCCCn1ccc(=N)cc1	35*	13	-18	6	2	0	-6	.
CCCCNc1nc2c(S(=O)(=O)c3ccccc3)nnn2c2ccccc12	-15	.	69*	27	-13	0	.	i
Cc1ccc(C(=O)c2cc([N+](=O)[O-])ccc2N2CCOCC2)cc1	-19	.	12	3	-15	-2	.	.
COc1ccc(-n2c(COc3ccc(C)cc3)nnc2SCc2ccc(C#N)cc2)cc1	.	.	25	1	-7	-1	.	.
O=C(CSc1ccccc1)NCc1cccnc1	.	18	19	.	-8	0	.	.
c1ccc(-c2nn3c(-c4ccccc4)nnc3s2)cc1	-2	-3	74*	3	-12	1	.	+
CCOC(=O)CC(=O)CSc1nc(-c2ccc3c(c2)OCO3)cc(C(F)(F)F)c1C#N	.	.	68*	7	-10	1	.	i
CC1(C)OC(c2ccccc2)=C/C(=C/C=Nc2ccccc2)O1	.	.	66*	14	8	2	.	i

Source: PubChem
